Sampled rows, rich in hits. Any-hit rate of the full collection: about 2.4%.
GLS inh – qHTS for Inhibitors of Glutaminase (GLS); GLS enzymatic activity, qHTS titration; hit rate 0.21% among 410,000; Potency, µM (highest dose often 45.5 µM), for inactives: at the top dose activity change, negative = inhibition, actives largely listed as inhibitors; Glutaminase kidney isoform, mitochondrial (Homo sapiens), O94925; also: % is scaled to controls: 0 for no effect and ±100 for the full control effect
Target sequence (O94925 whole entry, looked up, canonical isoform): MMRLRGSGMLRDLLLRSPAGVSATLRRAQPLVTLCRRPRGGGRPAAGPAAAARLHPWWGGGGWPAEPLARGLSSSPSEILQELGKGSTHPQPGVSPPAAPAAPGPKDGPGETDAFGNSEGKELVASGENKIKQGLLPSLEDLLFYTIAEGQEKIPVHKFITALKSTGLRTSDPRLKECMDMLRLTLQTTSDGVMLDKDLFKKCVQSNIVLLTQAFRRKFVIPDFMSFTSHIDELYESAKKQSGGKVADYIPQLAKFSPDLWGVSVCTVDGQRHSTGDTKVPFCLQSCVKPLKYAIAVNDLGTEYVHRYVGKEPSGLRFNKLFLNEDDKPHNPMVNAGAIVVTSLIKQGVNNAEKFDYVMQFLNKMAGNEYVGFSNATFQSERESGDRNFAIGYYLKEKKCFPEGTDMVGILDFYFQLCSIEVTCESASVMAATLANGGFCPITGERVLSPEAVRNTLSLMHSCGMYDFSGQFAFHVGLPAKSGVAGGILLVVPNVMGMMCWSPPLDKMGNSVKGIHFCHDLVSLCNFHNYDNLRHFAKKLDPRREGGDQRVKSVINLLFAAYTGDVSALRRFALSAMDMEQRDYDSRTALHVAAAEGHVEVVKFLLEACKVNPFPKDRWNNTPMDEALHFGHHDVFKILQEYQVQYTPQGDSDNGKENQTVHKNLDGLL
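Read-out is an Amplex red fluorescence increase coupled through glutamate oxidase and HRP, measured before and after 30 min room-temperature incubation. hKGA is in 45 mM KH2PO4 (pH 8.2) with 0.02% Tween-20; glutamine added as 1mM solution.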
POLH inh – qHTS for Inhibitors of Polymerase Eta | Potency, µM (doses to about 114 µM), for the others: at the top dose activity change, negative = inhibition, most hits filed as inhibitors | DNA polymerase eta (Homo sapiens), Q9Y253 | hit rate 1.2% among 390,000 | recombinant Pol eta, fluorescent DNA replication assay; also: % is scaled to controls: 0 for no effect and ±100 for the full control effect
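Pol eta (10 nM) was preincubated with compounds for 15 min at room temperature, after which fluorescent replication substrate (50 nM final) was added to start the reaction. Fluorescence was read kinetically at 0 and 10 min.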
POLB inh – qHTS Assay for Inhibitors of DNA Polymerase Beta | P06746 | Pol beta primer extension/strand displacement, fluorescence kinetic | Potency, µM (doses to about 114 µM), for the others: at the highest dose activity change, negative = inhibition, usual class: inhibitors | hit rate 1.3% among 340,000 | AID 485314, 2010; also: % is scaled to controls: 0 for no effect and ±100 for the full control effect
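Values derive from four-parameter Hill fits of normalized kinetic data: reads at 0 and 10 min following addition of 50 nM substrate to 10 nM Pol beta preincubated 15 min with compound.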
Pol iota inh – qHTS for Inhibitors of Polymerase Iota; DNA polymerase iota (Homo sapiens), Q9UNA4; Pol iota fluorescent replication assay, 10 min; Potency, µM (top dose mostly 115 µM), for the others: top-dose activity, negative = inhibition, hits mostly inhibitors; hit rate 1% among 390,000; AID 588590, 2011
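Pol iota at 10 nM preincubated 15 min with compounds at room temperature; reaction started with fluorescent substrate, 50 nM final. Fluorescence read kinetically at 0 and 10 min; buffer-only wells as negative control.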
APE1 inh-1 – qHTS Assay for Inhibitors of the Human Apurinic/apyrimidinic Endonuclease 1 (APE1) | DNA repair nuclease/redox regulator APEX1 (Homo sapiens), P27695 | recombinant APE1, TAMRA/BHQ-2 abasic DNA cleavage fluorescence | Potency, µM (titrated, usually from 65.8 µM), inactives show top-dose activity change, negative = inhibition, hits mostly inhibitors | hit rate 0.35% among 350,000 | AID 2517, 2012;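 also: plate controls were vehicle for no effect and reference inhibitor for full effect; nearly all actives have a fitted effect of over 55% in size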
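APE1 at 0.75 nM final was preincubated with compound 15 min at room temperature, then 50 nM double-stranded THF abasic-site substrate (5'-TAMRA/3'-BHQ-2) was added. Fluorescence (ex 525/em 598 nm) was read kinetically; third-minus-first read gave activity.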
POLK inh – qHTS for Inhibitors of Polymerase Kappa. DNA polymerase kappa (Homo sapiens), Q9UBT6. Potency, µM (highest dose often 107 µM), for the others: top-dose activity, negative = inhibition, most hits filed as inhibitors. purified Pol kappa, fluorescent DNA synthesis assay, 10 min. hit rate 0.53% among 400,000. AID 588579, 2011; also: % is scaled to controls: 0 for no effect and ±100 for the full control effect
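10 nM Pol kappa was preincubated with compounds for 15 min at room temperature. Reaction started with 50 nM (final) substrate. Fluorescence read kinetically at 0 and 10 min.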
APE1 dye cs – Counterscreen for APE1 Inhibitors: Fluorescent Dye Displacement Assay | shares compounds with APE1 inh-1 | DNA fluorescent dye displacement counterscreen, fluorescence | Potency, µM (top dose mostly 28.5 µM), for the others: at the top dose activity change, negative = inhibition, most hits filed as inhibitors | hit rate 7% among 480;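 also: loss of thiazole orange fluorescence as the dye is displaced from duplex DNA; 0% = ThO with dsDNA and no compound and -100% = ThO without dsDNA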
EndoIV counter – Counterscreen for APE1 Inhibitors: qHTS Assay for Inhibitors of Endonuclease IV | shares compounds with APE1 inh-1 | hit rate 4% among 560 | AID 2565, 2010 | E. coli Endo IV, fluorogenic AP-site DNA cleavage | Potency, µM (doses to about 27.1 µM), without a hit: top-dose activity change, negative = inhibition, usual class: inhibitors;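 also: plate controls were uninhibited enzyme wells for no effect and no enzyme buffer wells for full effect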
APE1 inh-2 – Confirmation qHTS Assay for Inhibitors of the Human Apurinic/apyrimidinic Endonuclease 1 (APE1); purified APE1, fluorogenic abasic-site DNA cleavage; shares compounds with APE1 inh-1; Potency, µM (doses to about 57.1 µM), inactives show at the highest dose activity change, negative = inhibition, hits mostly inhibitors; AID 2572, 2010; hit rate 44% among 750; also: % is scaled to controls: 0 for no effect and ±100 for the full control effect; nearly all actives have a fitted effect of over 30% in size
APE1 FP – qHTS FP-Based Assay for Inhibitors of the Human Apurinic/apyrimidinic Endonuclease 1 (APE1); shares compounds with APE1 inh-1; APE1 binding to TAMRA-labelled double-stranded DNA, fluorescence polarization displacement; Potency, µM (titrated, usually from 28.5 µM), for inactives: top-dose activity, negative = inhibition, hits mostly inhibitors; hit rate 7% among 480; AID 2573, 2010; also: % is scaled to controls: 0 for no effect and ±100 for the full control effect
Starred values were filed as active, the others as inactive; ! = not confirmed by another sample; [ ] = another dose, or the depositor's remark. Calls follow the shape of the dose curve; as a rule, active = well fitted curve in the direction sought with a large enough effect; inconclusive = small, poorly fitted or top-dose-only effect, or another doubt; inactive = no such curve, though single readings can be large; an effect the other way counts as inactive or inconclusive. Potency is read from the fitted curve at half-maximal effect.

CNC[C@H](O)c1ccc(O)c(O)c1 was read as GLS inh -20%, POLH inh 0%[57.1 µM], POLB inh -7%[57.1 µM], Pol iota inh inconclusive, APE1 inh-1 7.9µM*!, POLK inh 7.1µM*!, APE1 dye cs -3%[57.1 µM], EndoIV counter 31%[57.1 µM], APE1 inh-2 inconclusive and APE1 FP -5%[57.1 µM].
Screening O=C(O)c1ccccc1-n1cccc1C(=O)O returned GLS inh 5%, POLH inh 40µM*, POLB inh 25µM*, Pol iota inh inconclusive, APE1 inh-1 inconclusive, POLK inh -25%, APE1 dye cs -5%, EndoIV counter 0%, APE1 inh-2 13µM* and APE1 FP inconclusive.
`CCOC(=O)NC(NCc1cccc(C(F)(F)F)c1)(C(F)(F)F)C(F)(F)F` gave GLS inh 0%, POLH inh -14%, POLB inh 6%, Pol iota inh 16%, APE1 inh-1 20% and POLK inh -12%.
Screening Cc1cccc(NC(=O)CN2C(=O)S/C(=C\c3ccc(-c4cccc(C(=O)O)c4C)o3)C2=O)c1 returned GLS inh -20%, POLH inh 35µM*, POLB inh 7%, Pol iota inh inconclusive, APE1 inh-1 inconclusive, POLK inh -17% and APE1 inh-2 25µM*.
Screening CCCc1nc2ccccc2n2c(-c3cccc(C)c3)c3c(=O)n(C)c(=O)n(C)c3c12 returned GLS inh 14%, POLH inh -1%, POLB inh 14%, Pol iota inh -19% and POLK inh -6%.
O=C(O)c1cccc(Nc2c3ccccc3nc3ccccc23)c1 was read as GLS inh 17%, POLH inh -16%, POLB inh 1%, Pol iota inh 36%, APE1 inh-1 2% and POLK inh -21%.
`O=c1cc(-c2ccc(O)cc2)oc2c(C3OCC(O)C(O)C3O)c(O)c(C3OC(CO)C(O)C(O)C3O)c(O)c12` (stereo unspecified) gave GLS inh 11%, POLH inh 7.9µM*, POLB inh 18µM*, Pol iota inh inconclusive, APE1 inh-1 20µM*, POLK inh 50µM*, APE1 dye cs -7%, EndoIV counter -4%, APE1 inh-2 4.5µM* and APE1 FP 1%.
`COc1ccc(/C=C/C(=O)NC(=S)Nc2ccc(S(=O)(=O)Nc3cc(C)on3)cc2)cc1` gave GLS inh -2%, POLH inh inconclusive, POLB inh -15%, Pol iota inh inconclusive, APE1 inh-1 77% and POLK inh -6%.
For Cc1ccc(/C=c2\sc3nc(-c4ccco4)nn3c2=O)o1 the results were GLS inh 67%, POLH inh 3.5µM*, POLB inh 28µM*, Pol iota inh inconclusive, APE1 inh-1 5.6µM*, POLK inh 28µM*, APE1 dye cs inconclusive, EndoIV counter -9%, APE1 inh-2 7.9µM* and APE1 FP 15%.
For O=C(O)Cc1ccc(NC(=O)C2CC=CCC2C(=O)O)cc1 (stereo unspecified) the results were POLB inh 22µM*, APE1 inh-1 20µM* and APE1 inh-2 -36%.
Screening N#Cc1ccsc1NC(=O)CCN1C(=O)C2CCCCC2C1=O (stereo unspecified) returned GLS inh -4%, POLH inh -10%, Pol iota inh 25%, APE1 inh-1 0% and POLK inh -11%.
Screening COc1cc(N(C)C)cc(CN(C)CCc2ccc([N+](=O)[O-])cc2)c1O returned APE1 inh-1 3.2µM*, POLK inh 3µM*, APE1 dye cs 0%[57.1 µM], EndoIV counter 3%[57.1 µM], APE1 inh-2 inconclusive and APE1 FP -9%[57.1 µM].
For COc1ccc(/C=N/NC(=O)c2ccc(Br)o2)cc1Cn1cc([N+](=O)[O-])cn1 the results were GLS inh 3%, POLH inh -3%, POLB inh -21%, Pol iota inh 27%, APE1 inh-1 8% and POLK inh -2%.
CC(C)CCn1c(Br)nc2c1c(=O)n(CC(N)=O)c(=O)n2C was read as GLS inh -1%, POLH inh -19%, POLB inh 16%, Pol iota inh inconclusive, APE1 inh-1 1% and POLK inh -7%.
Screening CCC(=O)Nc1ccccc1-c1nc2ccccc2n(Cc2cccc(Br)c2)c1=O returned GLS inh 1%, POLH inh 3%, POLB inh inconclusive, Pol iota inh -6% and POLK inh -21%.
Screening COc1ccccc1CNC(=O)CCNC(=O)Cn1cnc2ccccc2c1=O returned GLS inh -7%, POLH inh -8%, POLB inh 34%, Pol iota inh 40%, APE1 inh-1 -3% and POLK inh -5%.
Screening O=C(O)/C(=C\c1ccc(Cl)cc1)c1ccc(S(=O)(=O)N2CCCC2)s1 returned GLS inh 19%, POLH inh inconclusive, Pol iota inh -15%, APE1 inh-1 -7% and POLK inh inconclusive.
`Cc1ccc(S(=O)(=O)NCC(=O)OCCOc2ccc(Br)cc2)cc1` gave GLS inh 15%, POLH inh -24%, Pol iota inh 20%, APE1 inh-1 5% and POLK inh -14%.

Bioassay records from PubChem.
